# PMC10726135, “HNF4α isoforms regulate the circadian balance between carbohydrate and lipid metabolism in the liver”
# The full ranking holds about 18,000 sequences; the median of “log2 normalized intensity” is about 0.36, and the highest 2% start at about 7.3. The sample holds the highest values, similar sequences and a random draw of the others, so the mix is not that of the screen.
# Target: T1, HNF4alpha8 (COS-7 nuclear extract) (Homo sapiens, UniProt P41235-5 1-452)
# T1 sequence: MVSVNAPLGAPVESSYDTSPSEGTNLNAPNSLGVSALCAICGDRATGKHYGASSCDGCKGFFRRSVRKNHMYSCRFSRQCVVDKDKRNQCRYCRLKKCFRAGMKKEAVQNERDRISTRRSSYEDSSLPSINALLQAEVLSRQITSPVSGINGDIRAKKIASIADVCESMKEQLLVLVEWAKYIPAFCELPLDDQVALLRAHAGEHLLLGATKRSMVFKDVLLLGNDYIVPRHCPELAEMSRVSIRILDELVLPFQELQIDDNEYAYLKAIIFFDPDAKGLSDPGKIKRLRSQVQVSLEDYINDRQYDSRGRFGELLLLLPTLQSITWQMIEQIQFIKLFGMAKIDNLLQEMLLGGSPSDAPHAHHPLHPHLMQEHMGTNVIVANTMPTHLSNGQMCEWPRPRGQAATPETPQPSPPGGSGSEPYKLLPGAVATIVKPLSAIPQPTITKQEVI
# Test: protein-binding microarray; COS-7 nuclear extract on double-stranded Agilent 4x180k PBM; binding buffer, salt, pH and temperature not given in the material; high values mean tight binding
# Settings: chain copies: 2; label: 3' end of strand 1 on the slide; dsDNA, one strand shown
# Outline: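 Binding signal is the background-corrected, normalized gProcessedSignal calculated by Agilent software. It was measured by applying nuclear extracts of COS-7 cells transiently transfected with a human HNF4α isoform expression vector to a custom Agilent SurePrint G3 4x180k array of ~44,000 double-stranded ~60-nt test sequences in quadruplicate, then imaging bound HNF4α on an Agilent G2565CA scanner at 2-µm resolution.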
row,Sequence,binding signal [log2 normalized intensity]
1,CATTCTACCCCTGTGGTTGACCTTTAGTCTGCCTAGGGAGATTAGAGTATCGGTCGA,8.33
2,GGGTCATGGAGCTGGAGGGCAAAGGTCAGAGCCTAGGGAGATTAGAGTATCGGTCGA,8.54
3,GCATGGCTCAGTCCAAGTCCAAAGGTCTGAGCCTAGGGAGATTAGAGTATCGGTCGA,6.28
4,GGAGACCTGAAACTAGACCAAGAAGACTTTGCCTAGGGAGATTAGAGTATCGGTCGA,-0.267
5,CATATCTGGAATTTCAAAGGGAGCATATGTGCCTAGGGAGATTAGAGTATCGGTCGA,1.31
6,CATCGGACTTTGATCTGCCACATACCTTTAGCCTAGGGAGATTAGAGTATCGGTCGA,5.04
7,TTTACTTATCATAAGTCAGCCTGGCTGAAGGCCTAGGGAGATTAGAGTATCGGTCGA,1.53
8,TTTTCAACATATACTTTGAACTTGTTTTTTGCCTAGGGAGATTAGAGTATCGGTCGA,2.56
9,GAGTTTAAATGACCTCTGCCCTTCCACCCAGCCTAGGGAGATTAGAGTATCGGTCGA,5.16
10,AGCCTCTCACAGTAGCCCAGGTCCTTTGGTGCCTAGGGAGATTAGAGTATCGGTCGA,0.598
11,ATCCTTCTTGACCAGGCAAGCTTGACCTTTGCCTAGGGAGATTAGAGTATCGGTCGA,7.77
12,TATATTCAACCCCCACTTCCTGACTTGGCCGCCTAGGGAGATTAGAGTATCGGTCGA,3.85
13,CACATGCTATTATTTTCCATCAGTGGACTTGCCTAGGGAGATTAGAGTATCGGTCGA,3.95
14,AGAGCAAGGGTCAAGGGTCATTTGTTTTTAGCCTAGGGAGATTAGAGTATCGGTCGA,6.31
15,ATTAGCTTCTGTTCAGGAGTTGTCTGTCCAGCCTAGGGAGATTAGAGTATCGGTCGA,1.39
16,GACCTTGTTTTCAATGACTACCTGTTACCCGCCTAGGGAGATTAGAGTATCGGTCGA,1.81
17,TGGACAACTGTACTTTGGACTGGGGACCTGGCCTAGGGAGATTAGAGTATCGGTCGA,6.02
18,TTAACCTCTATTGACCTTCTTATTTGGAGAGCCTAGGGAGATTAGAGTATCGGTCGA,2.41
19,GTCAGATGACAGAATTGGTCCTGGAACTCAGCCTAGGGAGATTAGAGTATCGGTCGA,0.192
20,TTCAAATTCTTTGCCATGACCTTTGAAGCCGCCTAGGGAGATTAGAGTATCGGTCGA,7.52
21,TTCATCCCCACCCCCACTGCCTGACCCCAAGCCTAGGGAGATTAGAGTATCGGTCGA,7.49
22,GGAGTGTGGGGTGGTGTCAGGAGTACAGGTGCCTAGGGAGATTAGAGTATCGGTCGA,1.12

row,Sequence,binding signal [log2 normalized intensity]
1,TTACTCATGTGGTCCTAAGACTAACCTTTGGCCTAGGGAGATTAGAGTATCGGTCGA,4.06
2,GAGTCCAAACTGGGACCTGTGACACTCTGCGCCTAGGGAGATTAGAGTATCGGTCGA,0.644
3,TGCAGTTTCCCTATTCTCAGTGATATAAAAGCCTAGGGAGATTAGAGTATCGGTCGA,0.942
4,GGAGGACTTTGGAATGGCAGTGCTTGTCCAGCCTAGGGAGATTAGAGTATCGGTCGA,2.52
5,CTTATCAGCAGCTGGGGTGACTGATTGGAGGCCTAGGGAGATTAGAGTATCGGTCGA,0.845
6,CATGAAGCTTCCCCTTTAACCAATATTAGCGCCTAGGGAGATTAGAGTATCGGTCGA,0.107
7,ATGTGGTCCTAAGACTAACCTTTGACCATCGCCTAGGGAGATTAGAGTATCGGTCGA,8.15
8,CTGGGGCCACCCTCCTCTCTGGGTCAAAGGGCCTAGGGAGATTAGAGTATCGGTCGA,5.36
9,TAAGGAGCTGAGTCATAGTGGACTTTGCCTGCCTAGGGAGATTAGAGTATCGGTCGA,7.86
10,TTCCAGGCTTGTACCTTGACCTTCTCTGTTGCCTAGGGAGATTAGAGTATCGGTCGA,6.19
11,ATAGTTCAGCCATCAGGTAACATATTGTCCGCCTAGGGAGATTAGAGTATCGGTCGA,1.18
12,CTTGGGGGAGGAGGGCAACCTTTGAACTGGGCCTAGGGAGATTAGAGTATCGGTCGA,6.02
13,AGCATGTTTGGTGACCCGTGACCCTCAGGAGCCTAGGGAGATTAGAGTATCGGTCGA,3.82
14,TCTTCAAGGAGGTGAACTTTGAGACTATCCGCCTAGGGAGATTAGAGTATCGGTCGA,5.2
15,CGGGTATGTGGGGCGTGTGTTAGACTTTGGGCCTAGGGAGATTAGAGTATCGGTCGA,4.91
16,GGTGAGTCTTTGCCCCTGGACTTTGAATTTGCCTAGGGAGATTAGAGTATCGGTCGA,5.75
17,GACCTTTGGACTTGATAGAGTTTAAGTCTTGCCTAGGGAGATTAGAGTATCGGTCGA,7.2
18,CACACTGCAGCAAAACTTTAGGACTTTGAAGCCTAGGGAGATTAGAGTATCGGTCGA,4.12
19,AGACTGGTTTGCACAGGTTACACAGTATGTGCCTAGGGAGATTAGAGTATCGGTCGA,-0.754
20,CCACACAGCACGTAATAGTTCATGAAATGGGCCTAGGGAGATTAGAGTATCGGTCGA,0.614
21,GGTGAAATAGCTGAACTATTTAAGGCCTTTGCCTAGGGAGATTAGAGTATCGGTCGA,0.507
22,CAGTGAGGATGTGTGCTCGAGGTGGACTTTGCCTAGGGAGATTAGAGTATCGGTCGA,7.48

row,Sequence,binding signal [log2 normalized intensity]
1,TTCCCTGAGTTTCCATTAACTGAACCTAGAGCCTAGGGAGATTAGAGTATCGGTCGA,1.69
2,TGTGACAGAAGTCATGTCTCATTGCCCCTTGCCTAGGGAGATTAGAGTATCGGTCGA,4.58
3,CATACCAGGTGTAAAGTCTGGCATACAGGGGCCTAGGGAGATTAGAGTATCGGTCGA,0.00259
4,GAGTACTTGGACTTTAACCTTTAGATTACTGCCTAGGGAGATTAGAGTATCGGTCGA,7.94
5,GGATCCTTGGAGGACCTTGGGTTCATTTTAGCCTAGGGAGATTAGAGTATCGGTCGA,2.86
6,ACTTTGACCTAGAAGCCAGGGACCAGGAAGGCCTAGGGAGATTAGAGTATCGGTCGA,-0.796
7,TTTTGCTCTGATCCTAGTCTTTGCCCCACTGCCTAGGGAGATTAGAGTATCGGTCGA,3.94
8,CAGAAGCAATCACAAGGAATGCCCTTATCTGCCTAGGGAGATTAGAGTATCGGTCGA,2.11
9,TGTTTGTTTTGAGATAGGGTCTTGCTTTGTGCCTAGGGAGATTAGAGTATCGGTCGA,1.3
10,AGATAGGACAGTGGTCTTTATGACTTGGGTGCCTAGGGAGATTAGAGTATCGGTCGA,1.4
11,GACCTCATGTAGTCACATACCTATGCAAACGCCTAGGGAGATTAGAGTATCGGTCGA,1.02
12,CCTGGTGACCTTTGTTTGGTCAAATACCTAGCCTAGGGAGATTAGAGTATCGGTCGA,3.66
13,CTGAGGAAGTGCTGACCTTTGGTCTAAACCGCCTAGGGAGATTAGAGTATCGGTCGA,6.93
14,TATCAGCTCTCCGTGGACTTTGCCCCCTACGCCTAGGGAGATTAGAGTATCGGTCGA,11.3
15,TGATGACTTTTGACCCCAGGGGAAACTCCAGCCTAGGGAGATTAGAGTATCGGTCGA,5.06
16,CAGCATCTTCACCGTAAAGCCACCCCTTTCGCCTAGGGAGATTAGAGTATCGGTCGA,2.59
17,GAGAGTTCCCTTGGAATGCCAGATGACCTTGCCTAGGGAGATTAGAGTATCGGTCGA,4.6
18,ATGTTAGTCTTGAGTCCCAAAGTCCAAAGGGCCTAGGGAGATTAGAGTATCGGTCGA,6.25
19,GAGAGGCTTATGCATGGGAGATCTTCAGTAGCCTAGGGAGATTAGAGTATCGGTCGA,-0.357
20,GATATTTAACCTTTGATCTGTAAGCTCTCTGCCTAGGGAGATTAGAGTATCGGTCGA,5.39
21,AGTATATTGGCTTGGCTGTGTCCCTTGACCGCCTAGGGAGATTAGAGTATCGGTCGA,3.67
22,CAAGGGTCAGTTCATTAAAAAAAAAAAAAAGCCTAGGGAGATTAGAGTATCGGTCGA,0.208

row,Sequence,binding signal [log2 normalized intensity]
1,TGACTGGAGCAGAGCGATCAAAGGTCACAGGCCTAGGGAGATTAGAGTATCGGTCGA,7.44
2,TTTATGACCTTTGACTGCAGAAGATAAGAAGCCTAGGGAGATTAGAGTATCGGTCGA,4.5
3,AGGGCAAAGGTCACCAGCTAAGCTGTTACTGCCTAGGGAGATTAGAGTATCGGTCGA,5.83
4,TCAGTTTGGCTCTTATGTCCCTCCTGACCTGCCTAGGGAGATTAGAGTATCGGTCGA,3.83
5,TTACTGGGGCCCATTGTATGAGGGTGAAGTGCCTAGGGAGATTAGAGTATCGGTCGA,0.972
6,GACATAACACAGGTGACCTTTGCTCCGGTTGCCTAGGGAGATTAGAGTATCGGTCGA,7.92
7,AGAGGGGGTTTGTTTTTTGCCCTTTGTACCGCCTAGGGAGATTAGAGTATCGGTCGA,8.63
8,TGGTATGCTAGAGTACTTGGACTTTAACCTGCCTAGGGAGATTAGAGTATCGGTCGA,9.56
9,ATAATTCAGTTTCATTGCACTTTGCCCTCTGCCTAGGGAGATTAGAGTATCGGTCGA,9.39
10,TGCCTTTGATCAGGGACCTTTGTTCCTTTAGCCTAGGGAGATTAGAGTATCGGTCGA,5
11,TGAGCACATTCTTCAATATCAGTGGCACTCGCCTAGGGAGATTAGAGTATCGGTCGA,0.295
12,CAAGCTTGATCCAGGATCCTTCTTGACCAGGCCTAGGGAGATTAGAGTATCGGTCGA,1.18
13,AAAGTTTCCTCTCCTGCCCTACTCCCTTAAGCCTAGGGAGATTAGAGTATCGGTCGA,2.63
14,AGTGCGATGATCATGGCTCACTGCACCTTGGCCTAGGGAGATTAGAGTATCGGTCGA,0.737
15,TGATCCATTCTACCCCTGTGGTTGACCTTTGCCTAGGGAGATTAGAGTATCGGTCGA,8.51
16,AGTGACCCTGTCTCTCAGTCTCTGTGGGAGGCCTAGGGAGATTAGAGTATCGGTCGA,1.23
17,TTCCCTTGGAATGCCAGATGACCTTTGCCCGCCTAGGGAGATTAGAGTATCGGTCGA,10.2
18,ATGGACTTTGAAGGAGATTCCTGTGTCAGCGCCTAGGGAGATTAGAGTATCGGTCGA,1.23
19,TATGTGCTGACTGACTCCTGTTACTTCCACGCCTAGGGAGATTAGAGTATCGGTCGA,0.0957
